KCNQ2 block: rat KCNQ2 potassium channel inhibitors, primary screen, cell-based, CHO-K1, FluxOR thallium flux, B-score | B-score at 10 µM | 20 min; hits give low values | 1.1% of 310,000 active | Potassium voltage-gated channel subfamily KQT member 2 (Rattus norvegicus), O88943 | AID 2156, 2009;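 active = fluorescence ratio B-score at most minus 3 library SDs, with starting brightness B-score within 2 library SDs, cut at about -5.5 in these data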
KCNQ2 enhance: potentiators of rat KCNQ2 potassium channel | B-score at 10 µM | Potassium voltage-gated channel subfamily KQT member 2 (Rattus norvegicus), O88943 | CHO-K1 KCNQ2, FluxOR thallium flux fluorescence; hits give high values | 0.54% of 310,000 active | AID 2239, 2010;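 active = fluorescence ratio B-score at least 3 SD of library B-scores, with initial fluorescence B-score within 3 of them, cut at about 5.3 in these data; same plate scores as AID 2156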;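 also: B-score of peak minus minimum over baseline fluorescence ratio after K+ and Tl+ stimulus; positive B-score means potentiation of KCNQ2 with more thallium influx and brighter signal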
The depositor's hits bear a star; i = inactive; · = no result shown. Rows were chosen to be rich in hits. Some 1.6% of all compounds tested hit in one or more screens of this group.

SMILES	KCNQ2 block	KCNQ2 enhance
CCOC(=O)c1c(NC(=O)/C=C\C(=O)O)sc(C)c1-c1ccccc1	i	0.68
CCOC(=O)c1ccc(NC(c2ccc(N(C)C)cc2)P(=O)(OC(C)C)OC(C)C)cc1 (configuration not stated)	-6.5*	-6.5
Cc1ccc(NC(=O)COC(=O)[C@H](C)NC(N)=O)c(C)c1	i	·
COCCCN1CCN(C2Cc3ccccc3Sc3ccc(Cl)cc32)CC1 (configuration not stated)	i	·
O=C(O)c1[nH]c2ccccc2c1CC(=O)N1CCN(c2ccccc2)CC1	i	·
Clc1ncnc2scc(-c3ccccc3)c12	i	1.3
COc1ccc(C(C#N)=C2C=CC(=NO)C=C2)cc1	-5.7*	-5.7
COc1ccc(-c2noc(CSc3nc4ccccc4c(=O)n3-c3ccc(C)cc3)n2)cc1	-5.7*	-5.7
O=C1c2ccccc2OC2(C=Cc3ccccc3O2)N1Cc1ccccc1 (configuration not stated)	-8.3*	-8.3
CC1CCC(C(C)C)C(OC(=O)C2=C3c4ccccc4S(=O)(=O)N3CC2)C1 (configuration not stated)	-6.1*	-6.1
CCCN(CCC)S(=O)(=O)c1cc2c3c(c1)CCN3C(=O)CC2	i	·
Cn1nc(C(F)(F)F)c(/C=N/OC(=O)c2ccccc2Cl)c1SCc1ccccc1Cl	-6*	-6
COc1cccc(NC(=O)c2sc3ncn(CC(=O)N4CCN(c5ccccn5)CC4)c(=O)c3c2C)c1	i	1.8
COc1ccc(Nc2nc(N3CCCCC3)c3ccccc3n2)cc1	i	·
Cc1ccc(S(=O)(=O)N(C)c2ccccc2C(=O)Nc2c(F)cccc2F)cc1	-5.9*	-5.9
Cc1cccc(C(=O)NNC(=O)c2ccc(Cl)cc2)c1O	i	0.27
O=C(Nc1cccc2ncccc12)C12CC3CC(CC(C3)C1)C2	i	1.2
COCCn1c(SCC#N)nnc1-c1ccc([N+](=O)[O-])cc1	i	0.43
CC(=O)Nc1ccc(S(=O)(=O)NCCC(=O)OCc2csc(CC(=O)Nc3ccccc3C)n2)cc1	i	1.5
CC#C[C@]1(O)CC[C@H]2[C@@H]3CCC4=CC(=O)CCC4=C3[C@@H](c3ccc(N(C)C)cc3)C[C@@]21C	-5.9*	-5.9
CCc1cc2c(=O)[nH]c(-c3ccccn3)nc2s1	i	11*
O=C(CNCc1ccccn1)Nc1ccc([N+](=O)[O-])cc1C(=O)Nc1ccccc1F	i	0.12
Cn1c(N)c(C(=O)c2ccc(Cl)cc2)c(=O)n(C)c1=O	i	1.1
N#CC(c1cccc(Cl)c1)c1ccc2c(C(F)(F)F)cc(C(F)(F)F)nc2n1 (configuration not stated)	i	15*
Cc1cccc(C(CC(=O)NCc2ccco2)c2ccccc2)c1O (configuration not stated)	i	0.02
SMILES	KCNQ2 block	KCNQ2 enhance
O=C(COc1ccccc1)NNC(=O)COc1ccc([N+](=O)[O-])cc1	i	1.2
CC(C)N1CCc2c(sc(NC(=O)c3nc4ccccc4s3)c2C(N)=O)C1	i	·
Cc1ccc2cc(C(c3nnnn3C3CCCC3)N3CCN(c4ccccc4)CC3)c(=O)[nH]c2c1 (configuration not stated)	i	·
CCn1c(CCNC(=O)c2ccc(C)cc2)nnc1SCc1ccc(Cl)c(Cl)c1	i	·
O=C(NCc1ccco1)c1nn2c(C(F)(F)F)cc(-c3cccs3)nc2c1Br	-6.8*	-6.8
Cc1cc(C)c2sc(N(CCCN(C)C)C(=O)c3ccc(S(=O)(=O)N4CCc5ccccc5C4)cc3)nc2c1	i	·
O=C(CSc1nnc(CCc2ccccc2)n1-c1ccc(Cl)cc1)NCc1ccccc1	-7.4*	-7.4
COC(=O)c1c(NC(=O)COC(=O)Cn2cnc3ccccc32)sc2c1CCCC2	i	·
Cc1ccccc1OC1C(=O)N(Cc2ccc3c(c2)OCO3)C1c1sccc1C (configuration not stated)	-6*	-6
CC(C)Cn1c(-c2cc(Br)ccc2F)nc2c1c(=O)[nH]c(=O)n2CC(C)C	-6.5*	-6.5
O=C(NC1CC1)C1=C[C@H](c2csc3ccccc23)C[C@H](OCc2ccc(CO)cc2)O1	i	·
O=C(COn1nnc2ccccc21)N1CCN(Cc2ccccc2)CC1	i	·
C=C(C)c1ccc(C(C)(C)NC(=O)NCc2ccco2)cc1	i	1.4
COc1ccc([N+](=O)[O-])cc1NC(=O)CSCc1ccccc1C	i	1.5
Cc1ccc(C2CC(c3ccccc3)=NN2C(=O)CSc2nnc(-c3ccncc3)n2C)o1 (configuration not stated)	i	0.15
Cc1cc(-c2ccc(C)c(S(=O)(=O)Nc3cc(C)on3)c2)on1	i	·
CCOC(=O)C1=C(C)N=c2s/c(=C\c3ccc(OCC(=O)O)cc3)c(=O)n2C1c1ccccc1OC (configuration not stated)	i	1.1
Cc1ccc(NC(=O)CNCc2ccccc2Cl)cc1S(=O)(=O)N(C)C	i	1.1
Cc1[nH]n(-c2ccc(Cl)cc2)c(=O)c1/C=N/c1nnc(-c2ccccc2)s1	i	20*
CC1CCCC(C)N1CCCNC(=O)c1nn(C)c2c1CSc1ccccc1-2 (configuration not stated)	i	0.45
O=C(O)Cc1sc(N/N=C\c2ccncc2)nc1-c1ccccc1	i	·
C/C(=N\Nc1ccc([N+](=O)[O-])cc1)c1ccc(N)cc1	i	·
CCCCN(CC)C(=S)Nc1ccc2nc(N3CCN(C)CC3)cc(C)c2c1	i	·
CC(=O)O[C@@H]1[C@@H](O)[C@@H](O)[C@H](Oc2c(-c3ccc(O)cc3)oc3c(CC=C(C)C)c(O)cc(O)c3c2=O)O[C@H]1C	-10*	-10
COc1cc(NC(=O)c2ccno2)cc(C(=O)Nc2cccc(C(F)(F)F)c2)c1	i	·
SMILES	KCNQ2 block	KCNQ2 enhance
O=C(Nc1cc(S(=O)(=O)N2CCOCC2)ccc1N1CCCC1)c1cccnc1Cl	i	·
CCc1noc(C)c1C(=O)N1CCCSC1=Nc1ccccc1C(C)C	-5.7*	-5.7
OCCN1CCN(C2Cc3cc(Cl)ccc3Sc3ccc(Cl)cc32)CC1 (configuration not stated) (tested in a mixture with another compound)	i	·
CCCCCNc1nc2sc3c(c2c(=O)n1-c1cccc(Cl)c1)CCN(C)C3	i	·
Cc1cccc(N2C(=O)c3ccc(C(=O)Nc4ccccn4)cc3C2=O)c1	i	0.05
COc1cccc(OCc2cc(C3Nc4ccccc4C(=O)N3Cc3ccco3)ccc2OC)c1 (configuration not stated)	-5.9*	-5.9
CCn1c(SCC(=O)c2ccc(Cl)cc2)nnc1-c1cccs1	i	0.11
Cc1ccc(NC(=O)c2ccc(NCCN)c([N+](=O)[O-])c2)cc1	i	·
COc1ccc(CNC(=O)C2CCCN(Cc3nc(-c4cccc(C)c4)oc3C)C2)cc1 (configuration not stated)	-6.4*	-6.4
COc1ccccc1S(=O)(=O)Cc1ccc(C(=O)N2CCN(c3ccccc3)CC2)o1	i	·
CC(=N\Nc1ccccc1)/C(=N/O)C(=O)Nc1ccccc1	-6*	-6
Cn1c2ccccc2c(=O)c2c(=O)n(C3CCCCC3)c(-c3ccco3)nc21	i	6.7*
Cc1cccc(C(=O)CC(=O)c2cc(Cl)ccc2O)c1	i	0.16

High-throughput results: PubChem, Johns Hopkins Ion Channel Center
